Our source for the B-score values is PubChem BioAssay AID1672 (Johns Hopkins Ion Channel Center, 2009).

The whole screen tested about 310,000 compounds, of which about 2,600 (0.84%) were called active. Many of the other results were omitted from the sample, so actives are more common in it than they were. Unmarked numbers belong to inactive results.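 Rule for the calls: active = fluorescence ratio B-score at or below minus 3 SD of library scores, with starting-brightness B-score within 2 SD (cut at about -4.2 in these data); inactive = the rest.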

In the test the target is Inward rectifier potassium channel 2 (Mus musculus) (UniProt P35561). The experiment in a line: blocks the mouse Kir2.1 inward-rectifier potassium channel (AID 1672).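 Note: channel flux triggered by added potassium and thallium sulfate stimulus; B-score of peak minus minimum fluorescence over baseline after thallium stimulus; more negative B-score means stronger Kir2.1 block with less thallium influx.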 As to conditions: HEK293-Kir2.1, FluxOR thallium flux fluorescence; at 10 µM; hits give low values.
Chain of Inward rectifier potassium channel 2 (Mus musculus) (P35561 whole entry, looked up): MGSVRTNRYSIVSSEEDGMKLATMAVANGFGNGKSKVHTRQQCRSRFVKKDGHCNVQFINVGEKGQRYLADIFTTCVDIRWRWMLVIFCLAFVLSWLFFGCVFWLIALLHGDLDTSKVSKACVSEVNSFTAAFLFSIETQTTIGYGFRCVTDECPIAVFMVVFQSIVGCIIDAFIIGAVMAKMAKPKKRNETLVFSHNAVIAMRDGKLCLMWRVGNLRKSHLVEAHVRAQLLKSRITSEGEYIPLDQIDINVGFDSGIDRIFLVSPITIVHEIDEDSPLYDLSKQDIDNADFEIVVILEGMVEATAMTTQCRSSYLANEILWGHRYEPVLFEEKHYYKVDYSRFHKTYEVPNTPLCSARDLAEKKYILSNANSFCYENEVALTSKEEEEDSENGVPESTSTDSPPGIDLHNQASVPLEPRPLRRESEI
Turning to `CNCC(O)c1cc(F)c(OCc2ccccc2)c(OCc2ccccc2)c1F` (stereo not given), the B-score was -10.4 (active). To `COC(=O)C1=C(c2cc3ccccc3s2)C[C@@H]2CC[C@H]1N2C(=O)NCc1cccc2ccccc12` belongs 2.94. To `CCCCCn1c(=O)c(C(=O)NCc2ccccc2)c(O)c2ccccc21` belongs 1.46; to `c1ccc(CCN2CCC3(CC2)OCCO3)cc1`, 1.88; to `Cc1ccc(C2CN(C)CC2C(=O)c2ccc(F)cc2)cc1` (stereo not given), -2.69. As to `CN(c1ccccc1)c1ccc([N+](=O)[O-])c2nonc12`, the B-score was -1.89. To `O=c1c2ccccc2nc(/C=C/c2ccco2)n1-c1ccccc1O` belongs -0.02; to `O=C(Cc1ccccc1[N+](=O)[O-])N1CCN(Cc2ccc3c(c2)OCO3)CC1`, 0.65; to `CN(C)CCN(CC1CCCN(Cc2ccccc2F)C1)C(=O)Cc1ccc(F)c(F)c1` (stereo not given), -0.57.

For the molecule `Cc1cc2ccccn2c1C(C[N+](=O)[O-])c1c(F)cccc1Cl` (stereo not given), the B-score was -0.86. To `COC(=O)C1=C(c2cc3ccccc3s2)C[C@@H]2CC[C@H]1N2C(=O)NC(C)C` belongs -1.96; to `CCCCCCCCCCCCn1ccc(=N)cc1`, -13 (active). To `COc1ccc(C(=O)CC2C(=O)N(C)C(=O)N(C)C2=O)cc1` belongs 0.17; to `COc1ccc(N2C(=O)/C(=C/c3ccco3)C(=O)NC2=S)cc1`, -1; to `Oc1cc2c(cc1CN1CCN(c3ccccc3)CC1)OCO2`, -0.91. Regarding `C/C(=N/O)c1ccc2ccc3ccccc3c2c1`, the B-score is -0.33. With `COC(=O)C1=C(c2ccccc2)C[C@@H]2CC[C@H]1N2C(=O)NCc1ccco1`, the B-score is -0.88. Take `O=C(C1CC(=O)N(C2CCCC2)C1)N1CCC2(CC1)OCCO2` (stereo not given): the B-score was 0.05. To `Cc1nn(-c2ccccc2)c(C)c1NC(=O)COC(=O)Cc1ccccc1` belongs -0.02. To `CCC(C)n1c(O)c(/C=N/Nc2nc3c(c(=O)n(C)c(=O)n3C)n2C)c(=O)[nH]c1=S` (stereo not given) belongs 1.97. To `O=C1N=c2ccccc2=C/C1=C\c1c(O)[nH]c(=S)[nH]c1=O` belongs 0.39; to `CC(c1ccccc1)(c1ccccc1)c1ccncc1`, -4.28 (active); to `COc1ccc2c(c1)[C@]13CCCCC1C(C2)N(C)CC3` (stereo not given in full), -0.18.

Consider `Cc1ccc(S(=O)(=O)N(C)c2ccc(C(=O)NCC3(N(C)C)CCCCC3)cc2)cc1`, for which the B-score was 0.21. To `COc1ccc2c(c1O)-c1cccc3c1[C@@H](C2)N(C)CC3` belongs -0.89; to `CCCCn1c(=O)c(C(=O)Nc2ccccc2Cl)c(O)c2ccccc21`, -1.32; to `COc1cccc(N2C(=O)NC(=O)/C(=C\c3cn(C)c4ccccc34)C2=O)c1`, 0.09. To `Clc1ccc2nc3c(c(-c4ccccc4)c2c1)CNCC3` belongs -7.18 (active); to `O=C(Cc1ccccc1)N1CCN(C2CCCCCC2)CC1`, -1.16; to `COC(=O)C1=C(c2cc3ccccc3s2)C[C@@H]2CC[C@H]1N2C(=O)NCCO`, -0.7.

As to `CC[C@H]1CC2CN3CCc4c([nH]c5ccccc45)C(C(=O)OC)(C2)C13` (stereo not given in full), the B-score is -2.28. To `CCOc1ccc(-c2cc(C)[n+](CCN(CC)CC)c(-c3ccc(OCC)cc3)c2)cc1` belongs -4.58 (active); to `COC(=O)C1=C(c2cc3ccccc3o2)C[C@@H]2CC[C@H]1N2C(=O)NC1CCCCC1`, -0.65; to `COc1ccccc1C1=NCc2nnc(CSC)n2-c2ccc(Cl)cc21`, 0.29. Regarding `COc1ccc(Br)cc1CNCCc1cccc(Cl)c1`, the B-score is -10.4 (active). To `NCCc1c[nH]c2ccc(O)cc12` belongs -0.71; to `COc1ccc(CNCCc2ccc3c(c2)OCO3)c(OC)c1OC`, 0.87. Regarding `COC(=O)C1=C(c2ccccc2)C[C@@H]2CC[C@H]1N2C(=O)N1CCCCC1`, the B-score is -0.79. With `CCN1CCN(c2nc3c(c(=O)[nH]2)CCC3)CC1`, the B-score is 1.68. To `Cc1nc2ccccn2c1P(=S)(N1CCCCC1)N1CCCCC1` belongs -5.35 (active).

As for `Fc1ccc(N2CCN(Cc3ccc4c(c3)OCO4)CC2)cc1`, the B-score was -6.26 (active). To `CCN1C(=O)C(=Cc2c(C)n(CC(=O)NCC3CCCO3)c3ccccc23)C(=O)N(CC)C1=S` (stereo not given) belongs 1.19; to `CCOc1cccc(=NC2CCCCC2)c2c(C)[nH]c(C)c12`, -6.51 (active); to `COc1ccc(C2NCc3ccc4c(c3-n3cccc32)OCO4)cc1OC` (stereo not given), -0.31. To `CCN(CC)C(=O)c1ccc(NC(=O)c2sccc2-c2ccccc2)cc1` belongs 0.02.

For the molecule `COc1ccc(CNCCc2c[nH]c3ccccc23)cc1OC`, the B-score was 0.17. To `c1ccc(C2NCc3ccccc3-n3cccc32)cc1` (stereo not given) belongs -6.08 (active); to `C=CC12CN(C)[C@@H]3C4CO[C@H](C[C@H]41)[C@]1(C(=O)Nc4ccccc41)[C@@H]32` (stereo not given in full), -0.31. To `COC(=O)N(c1ccc(OC)cc1)P1(=S)OCCC(C)O1` (stereo not given) belongs -0.02. To `CCOC(=O)C1(CCc2ccccc2)CCN(Cc2ccco2)CC1` belongs -2.11.
